A selection: hits, their analogues and other compounds. The true share with any hit is near 3.1%.
CASP6 VEID inh: human caspase-6 inhibitors, primary screen, biochemical, VEID-R110 fluorescence, single point, set 2; P55212; purified caspase-6, Z-VEID-R110 cleavage fluorescence; inhibition, % at 12.5 µM; 350,000 compounds, 0.53% hits; AID 686996, 2013;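 active means mean inhibition across replicates at least about 35%, with every replicate also reaching that limit, limit read from the data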
Target sequence (P55212 24-179 limits assumed): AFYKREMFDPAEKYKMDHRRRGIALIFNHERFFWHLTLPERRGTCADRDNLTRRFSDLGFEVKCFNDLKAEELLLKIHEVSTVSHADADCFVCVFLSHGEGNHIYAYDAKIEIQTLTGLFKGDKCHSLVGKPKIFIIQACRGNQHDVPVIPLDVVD
Target sequence (P55212 194-293 limits assumed): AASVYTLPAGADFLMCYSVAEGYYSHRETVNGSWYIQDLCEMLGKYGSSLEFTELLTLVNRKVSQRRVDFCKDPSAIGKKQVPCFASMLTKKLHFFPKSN
ERAP1 HTS inh: human ERAP1 aminopeptidase inhibitors, primary screen, biochemical, single point, plate reader. Endoplasmic reticulum aminopeptidase 1 (Homo sapiens), Q9NZ08. recombinant ERAP1, Leu-AMC fluorescence, 60 min. inhibition, % at 10.7 µM. 340,000 compounds, 0.15% hits. AID 652197, 2013;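 active means mean replicate inhibition of at least 30%, or all replicates individually reaching that 30% level; inactive means mean below 30% and not every replicate reaching it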
SIRT5 block: SIRT5 desuccinylase inhibitors, primary screen, biochemical, fluorescence imaging, single point, set 5; NAD-dependent protein deacylase sirtuin-5, mitochondrial (Homo sapiens), Q9NXA8; Purified SirT5, succinyl-peptide AMC, trypsin-coupled fluorescence; inhibition, % at 15 µM; 330,000 compounds, 1.1% hits; in the data active means inhibition above about 15%
FGF22 binding: binders of human FGF22 protein, primary screen, FGF22 synaptogenesis inhibitor project, biophysical, thermal shift, single point | Fibroblast growth factor 22 (Homo sapiens), Q9HCT0 | recombinant FGF22 thermal shift, SYPRO orange fluorescence; percent of sucrose octasulfate shift, DMSO zero | activity (Tm shift, normalised), % at 9.99 µM | 340,000 compounds, 1.5% hits | AID 651658, 2012;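 active means mean Tm shift, scaled 0 neutral to 100 positive control, at about 1.3% or above, every replicate too, limit read from the data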
Target sequence (Q9HCT0 whole entry, looked up): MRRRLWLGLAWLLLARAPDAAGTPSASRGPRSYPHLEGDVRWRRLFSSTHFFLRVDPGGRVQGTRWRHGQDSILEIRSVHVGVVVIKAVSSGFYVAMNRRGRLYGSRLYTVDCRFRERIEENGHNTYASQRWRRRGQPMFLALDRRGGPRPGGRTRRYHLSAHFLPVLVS
Numbers stand for hits; - = inactive; . = not tested or not shown.

SMILES	CASP6 VEID inh	ERAP1 HTS inh	SIRT5 block	FGF22 binding
C[C@H]1CN([C@@H](C)CO)C(=O)c2cccc(NC(=O)c3nc4ccccc4s3)c2O[C@@H]1CN(C)Cc1ccc(C(F)(F)F)cc1	-	-	21	-
CCCN(C)C[C@H]1OCCCC[C@@H](C)Oc2ccc(NS(=O)(=O)c3cccs3)cc2C(=O)N([C@@H](C)CO)C[C@@H]1C	-	-	-	-
COc1ccc(CC(=O)OCC(=O)Nc2cc(S(=O)(=O)N3CCOCC3)ccc2N2CCCC2)cc1	-	-	-	43.2
CO[C@H]1CN(C)C(=O)c2cc(NC(C)=O)ccc2OC[C@H](C)N(C(=O)c2ccccc2F)C[C@@H]1C	.	-	-	-
O=C(O)c1cc(N/N=C/c2ccc(N3CCOCC3)s2)ccc1Cl	-	-	36	-
COc1cccc2sc(NC(=O)c3ccc(S(=O)(=O)N4CCOCC4)cc3)nc12	-	-	15.2	-
Nc1cc(=O)[nH]c(SCc2cccc3ccccc23)n1	-	-	-	-
COCCNc1nc(NCc2cnc(C)cn2)c2sccc2n1	-	-	16.6	-
CCNc1nc(NCc2ccccc2)nc(SCC(N)=O)n1	-	-	-	-
Cn1c(SCC(=O)N2CCCC2=O)nnc1-c1ccccc1F	-	-	-	43.3
NC(=NCCc1c[nH]c2ccccc12)NS(=O)(=O)c1cc(F)ccc1F	-	43	-	-
COc1ccc2c3c(n(C)c2c1)[C@H](CO)NCC31CCN(C(C)=O)CC1	.	.	.	-
COc1cc(NCCCNC(C)C)c2nccc(C)c2c1	88	-	-	-
O=C(N[C@@H](Cc1ccccc1)C(=O)NC1CC1)c1ccc(Cl)cc1	-	-	24.6	-
Cc1[nH]c2ccc(F)cc2c1CCN(Cc1cccnc1)C(=S)Nc1cccc(F)c1	-	-	-	44
O=C(Nc1ccc2c(c1)OCO2)N[C@@H]1CC[C@H](CCNC(=O)C2CCCCC2)O[C@H]1CO	-	-	-	-
C[C@@H]1CN([C@@H](C)CO)C(=O)c2cc(-c3cncnc3)cnc2O[C@@H]1CN(C)C(=O)CN1CCOCC1	-	-	-	-
CCN(CC)CCN1C(=O)C2C(C(=O)Nc3cccc(C)c3)C3C=CC2(O3)C1C(=O)NC1CCCC(C)C1C (stereo not given)	-	-	19.0	-
O=C(/C=C\c1ccccc1)Nc1ccc(NC(=O)c2ccco2)cc1	-	-	-	1.5
COc1ccc2c3c(n(C)c2c1)[C@H](CO)N(C(=O)NC1CCCC1)CC31CCN(C(C)=O)CC1	.	-	.	-
C[C@H](O)C#Cc1cnc2c(c1)C(=O)N([C@H](C)CO)C[C@H](C)[C@H](CN(C)C(=O)c1ccccc1)O2	-	-	-	-
O=C(NCC[C@@H]1CC[C@H](NS(=O)(=O)c2ccc(F)cc2)[C@@H](CO)O1)c1ccccc1F	-	-	-	.
Nc1nc(N)c2c(n1)CN(Cc1ccc(Cl)cc1)C2	-	-	.	43.1
O=C(O)c1ccccc1-c1ccc(/C=C/c2cc(C(F)(F)F)[nH]c(=O)n2)o1	-	-	-	-
CCOC(=O)c1c(N2C(=O)Nc3ccccc3N2O)n[nH]c1-c1cccc(OC)c1	-	-	-	42.9
SMILES	CASP6 VEID inh	ERAP1 HTS inh	SIRT5 block	FGF22 binding
Cc1cnc(C(=O)Nc2ccc(C)c(S(=O)(=O)N3CCCCC3)c2)cn1	-	-	-	-
COc1ccc(-c2ccc(=O)[nH]n2)cc1	-	-	-	-
O=C(CN1CCOCC1)N1CCCCN2[C@@H](CO)[C@@H](c3ccc(-c4ccccc4)cc3)[C@@H]2C1	-	-	-	-
Cc1ccccc1S(=O)(=O)N1CCCCN2[C@H](CO)[C@H](c3ccc(-c4ccccc4)cc3)[C@H]2C1	-	-	17	-
O=S(=O)(NC[C@@H]1CC[C@H]2[C@H](CN2Cc2cccc(-c3ccccn3)c2)O1)c1ccccc1	-	-	18	.
C[C@H]1CN([C@@H](C)CO)C(=O)c2cc(NC(=O)CCN3CCOCC3)ccc2O[C@@H]1CN(C)Cc1ccc(-c2ccccc2)cc1	-	-	-	-
Cc1noc(C)c1NC(=O)NC[C@@H]1CC[C@@H]2[C@@H](CN2Cc2cccc(-c3ccccn3)c2)O1	-	-	-	.
O=C(NCCc1ccccc1)c1oc2ccccc2c1COc1ccccc1	-	-	-	-
CC(C)CC(=O)N1CCN(Cc2ccccc2[N+](=O)[O-])CC1	-	-	32	-
Cc1nc2ccc(S(=O)(=O)N(C)CC(=O)Nc3ccccc3F)cc2s1	.	-	-	44
CO[C@H]1CN(C)C(=O)c2ccc(NS(=O)(=O)c3ccccc3Cl)cc2OC[C@@H](C)NC[C@@H]1C	-	-	-	-
O=C1COc2ccc(C(=O)COC(=O)CNC(=O)c3ccco3)cc2N1	-	-	-	43
CCCNC(=O)N(C)C[C@@H]1Oc2ncc(C#CC3(O)CCCC3)cc2C(=O)N([C@H](C)CO)C[C@@H]1C	-	-	-	-
O=C(NC1CCCC1)N1CCCCN2[C@@H](CO)[C@@H](c3ccc(-c4ccccc4)cc3)[C@@H]2C1	-	-	-	-
Nn1c(C2CCC2)nc2cc(Cl)ccc2c1=O	-	-	18.4	-
Cc1cc(C(=O)CN2C(=O)NC3(CCCCC3)C2=O)c(C)n1-c1ccc2c(c1)OCO2	-	-	-	-
O=C(Nc1nc(=O)[nH]s1)c1ccccc1	-	-	-	-
CNc1nc(NCc2ccc(C)cc2C)c2sccc2n1	-	-	-	-
COc1cc2c(ccc3cc(OC)c(OC)c(O)c32)cc1O	85.7	.	.	-
CCN(C(=O)COC(=O)c1ccc(Cl)c(S(=O)(=O)N2CCCCC2)c1)C1CCS(=O)(=O)C1 (stereo not given)	-	-	-	-
Cc1ccc(N2C(=O)Cc3ccccc3C2=O)cc1	49.7	-	-	-
COCC(=O)Nc1ccc2c(c1)OC[C@H](C)N(CC1CC1)C[C@@H](C)[C@@H](OC)CN(C)C2=O	.	.	20	-
Fc1ccc(-c2nnc3ccccn23)cc1	-	-	-	43.2
COc1ccc(S(=O)(=O)Nc2cc(SCC(=O)O)c(O)c3ccccc23)cc1	93.3	-	-	-
CC(=O)Nc1nc(C)cs1	-	-	-	-
N#CC1=C(N)Oc2cc(O)c(Cl)cc2C1c1ccccc1F (stereo not given)	44	-	-	-

Bioassay records (PubChem BioAssay)
